According to PubChem BioAssay:
Calls of active or inactive are those of the source.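 The calls were made as follows: active = GFP response below 50% of the DMSO control; inconclusive = fewer than 70 events counted for a yeast strain; inactive = the rest.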

Assay: hit retest on RPL19A-GFP reporter strain – cell-based, S. cerevisiae, flow cytometry, cherry picks, mother/daughter gates, confirmation (AID 2270)
Conditions: 3 h, at 10 µM, stronger effect = lower value, 100 = same GFP as DMSO wells
For `CSc1nc2ccc(S(=O)(=O)N3CCCC3)cc2s1`, the GFP response vs DMSO was 90.5% (inactive).
For `O=C1c2cccc3c([N+](=O)[O-])ccc(c23)C(=O)N1CCc1ccccn1`, the GFP response vs DMSO was 103% (inactive).
With `COc1ccc(N=Cc2nc(-c3ccccc3)oc2OC(=O)c2ccccc2)cc1` the GFP response vs DMSO was 101% (inactive).
With `CS(=O)(=O)Nc1ccc(C2=NN(S(C)(=O)=O)C(c3ccccc3)C2)cc1` (stereo not given) the GFP response vs DMSO was 98.7% (inactive).
With `Nc1cccc(C(=O)Nc2ccccc2Cl)c1` the GFP response vs DMSO was 99.8% (inactive).
In the case of `CCN(CC)c1ccc(/C=C/c2cccc[n+]2C)c(OC)c1`, the GFP response vs DMSO is reported as 103% (inactive).
With `O=C(N/N=C/c1cccc(Oc2ccccc2)c1)c1ccncc1` the GFP response vs DMSO was 96.7% (inactive).
For `N/C(Cc1ccc(Cl)cc1Cl)=N\OC(=O)c1ccccc1`, the GFP response vs DMSO was 99.2% (inactive).
In the case of `CCC(=O)N/C(N)=N/c1nc2ccccc2o1`, the GFP response vs DMSO is reported as 83.5% (inactive).
In the case of `Cc1cccc2nc(-c3cccnc3)c(NCCC(C)C)n12`, the GFP response vs DMSO is reported as 98.8% (inactive).
In the case of `CCOc1ccc(C(Nc2cccnc2)c2cc(Cl)c3cccnc3c2O)cc1` (stereo not given), the GFP response vs DMSO is reported as 99.6% (inactive).
In the case of `Nc1cccnc1S(=O)(=O)c1ccccc1`, the GFP response vs DMSO is reported as 98.8% (inactive).
In the case of `O=C1ON=C(c2ccccc2)/C1=C/c1ccco1`, the GFP response vs DMSO is reported as 95.8% (inactive).
With `COc1cc(NC(=O)c2c(OC)cccc2OC)ccc1NC(=O)c1cc2ccccc2o1` the GFP response vs DMSO was 96% (inactive).
In the case of `Cc1cc(NC(=O)c2cc3ccccc3o2)ccc1NC(=O)c1ccccc1`, the GFP response vs DMSO is reported as 98.4% (inactive).
With `Clc1cccc(Cn2ncc3ccccc32)c1` the GFP response vs DMSO was 95% (inactive).
With `Cc1ccccc1NC(=O)CC1SC(=O)N(c2ccccc2)C1=O` (stereo not given) the GFP response vs DMSO was 94.9% (inactive).
In the case of `CCOC(=O)c1sc(NC(=O)CN2C(=O)c3cccc4cccc(c34)C2=O)nc1C`, the GFP response vs DMSO is reported as 96.6% (inactive).
In the case of `COc1ccc(C(=O)Nc2cccc(C)c2)cc1`, the GFP response vs DMSO is reported as 98.2% (inactive).
With `COc1ccc(C2CC(c3cccs3)=NN2S(=O)(=O)c2ccc(C)cc2)cc1` (stereo not given) the GFP response vs DMSO was 98.7% (inactive).
For `O=C1c2ccsc2SCCN1Cc1ccccc1`, the GFP response vs DMSO was 93.8% (inactive).
In the case of `CCCOc1ccc(C(=O)NNC(=S)NC(=O)c2ccco2)cc1`, the GFP response vs DMSO is reported as 124% (inactive).
With `CCc1c2ccccc2nn1-c1ccccc1C(=O)C(C)=O` the GFP response vs DMSO was 95.8% (inactive).
For `Cc1c(Br)cc(C(=O)O)c(C)c1C`, the GFP response vs DMSO was 94.4% (inactive).
In the case of `CSC1=NS(=O)(=O)c2c(C)nn(C)c2S1`, the GFP response vs DMSO is reported as 88.7% (inactive).
In the case of `O=S(=O)(c1ccc(Cl)cc1)c1ccccn1`, the GFP response vs DMSO is reported as 96.2% (inactive).
In the case of `COc1cccc(C(=O)/C=C/c2ccc(SC)cc2)c1`, the GFP response vs DMSO is reported as 98.6% (inactive).
With `Cc1ccc(N2C(=O)CC(Sc3ncn[nH]3)C2=O)cc1C` (stereo not given) the GFP response vs DMSO was 106% (inactive).
With `O=C(NCc1ccccn1)c1cc(-c2ccc(Cl)cc2)oc1C(F)(F)F` the GFP response vs DMSO was 99.5% (inactive).
In the case of `O=C(CSc1cccc[n+]1[O-])c1cc2ccccc2o1`, the GFP response vs DMSO is reported as 104% (inactive).
In the case of `S=c1[nH]nc(NCCCN2CCOCC2)s1`, the GFP response vs DMSO is reported as 96% (inactive).
In the case of `Cc1cccc(N=c2c([N+](=O)[O-])nn(-c3ccc(Cl)cc3)n2O)c1`, the GFP response vs DMSO is reported as 97% (inactive).
With `COc1ccc(CCN2C(=O)c3cccc4cccc(c34)C2=O)cc1OC` the GFP response vs DMSO was 104% (inactive).
For `COc1ccc(C(=O)NC(=S)Nc2ccc(CN3CCOCC3)cc2)cc1`, the GFP response vs DMSO was 101% (inactive).
In the case of `CCOc1ccccc1N1CCN(C(=O)c2ccccc2)CC1`, the GFP response vs DMSO is reported as 97.6% (inactive).
For `CCOC(=O)C(=Cc1ccc(F)cc1)C(=O)OCC`, the GFP response vs DMSO was 101% (inactive).
For `O=C(O)c1ccn2c(C(=O)c3ccccc3)c(-c3ccccc3)cc2c1`, the GFP response vs DMSO was 91.1% (inactive).
In the case of `CCc1nnc(N2C(=O)c3cccc4cccc(c34)C2=O)s1`, the GFP response vs DMSO is reported as 94.5% (inactive).
For `CC1CCCN(CCCNC(=O)C2CCN(S(=O)(=O)N3CCC4(CC3)OCCO4)CC2)C1` (stereo not given), the GFP response vs DMSO was 96.4% (inactive).
For `COc1ccccc1NC(=O)c1ccc(N)cc1`, the GFP response vs DMSO was 98% (inactive).

Same assay, conditions: 3 h, measured here: daughter cell gate, at 10 µM, stronger effect = lower value, 100 = same GFP as DMSO wells
With `CSc1nc2ccc(S(=O)(=O)N3CCCC3)cc2s1` the GFP response vs DMSO was 85.5%.
For `O=C1c2cccc3c([N+](=O)[O-])ccc(c23)C(=O)N1CCc1ccccn1`, the GFP response vs DMSO was 104%.
`COc1ccc(N=Cc2nc(-c3ccccc3)oc2OC(=O)c2ccccc2)cc1` gave a GFP response vs DMSO of 101%.
Compound `CS(=O)(=O)Nc1ccc(C2=NN(S(C)(=O)=O)C(c3ccccc3)C2)cc1` (stereo not given) has a GFP response vs DMSO of 98.1%.
With `Nc1cccc(C(=O)Nc2ccccc2Cl)c1` the GFP response vs DMSO was 99.1%.
Work on `CCN(CC)c1ccc(/C=C/c2cccc[n+]2C)c(OC)c1` yielded a GFP response vs DMSO of 103%.
For `O=C(N/N=C/c1cccc(Oc2ccccc2)c1)c1ccncc1`, the GFP response vs DMSO was 97.3%.
In the case of `N/C(Cc1ccc(Cl)cc1Cl)=N\OC(=O)c1ccccc1`, the GFP response vs DMSO is reported as 86.3%.
In the case of `CCC(=O)N/C(N)=N/c1nc2ccccc2o1`, the GFP response vs DMSO is reported as 85.1%.
With `Cc1cccc2nc(-c3cccnc3)c(NCCC(C)C)n12` the GFP response vs DMSO was 99.8%.
With `CCOc1ccc(C(Nc2cccnc2)c2cc(Cl)c3cccnc3c2O)cc1` (stereo not given) the GFP response vs DMSO was 104%.
Compound `Nc1cccnc1S(=O)(=O)c1ccccc1` has a GFP response vs DMSO of 97.8%.
Compound `O=C1ON=C(c2ccccc2)/C1=C/c1ccco1` has a GFP response vs DMSO of 86.4%.
Compound `COc1cc(NC(=O)c2c(OC)cccc2OC)ccc1NC(=O)c1cc2ccccc2o1` has a GFP response vs DMSO of 95.5%.
Work on `Cc1cc(NC(=O)c2cc3ccccc3o2)ccc1NC(=O)c1ccccc1` yielded a GFP response vs DMSO of 97.4%.
With `Clc1cccc(Cn2ncc3ccccc32)c1` the GFP response vs DMSO was 95.1%.
For `Cc1ccccc1NC(=O)CC1SC(=O)N(c2ccccc2)C1=O` (stereo not given), the GFP response vs DMSO was 97.3%.
In the case of `CCOC(=O)c1sc(NC(=O)CN2C(=O)c3cccc4cccc(c34)C2=O)nc1C`, the GFP response vs DMSO is reported as 98.1%.
In the case of `COc1ccc(C(=O)Nc2cccc(C)c2)cc1`, the GFP response vs DMSO is reported as 99.3%.
Work on `COc1ccc(C2CC(c3cccs3)=NN2S(=O)(=O)c2ccc(C)cc2)cc1` (stereo not given) yielded a GFP response vs DMSO of 99.1%.
`O=C1c2ccsc2SCCN1Cc1ccccc1` showed a GFP response vs DMSO of 92.9%.
`CCCOc1ccc(C(=O)NNC(=S)NC(=O)c2ccco2)cc1` gave a GFP response vs DMSO of 111%.
Compound `CCc1c2ccccc2nn1-c1ccccc1C(=O)C(C)=O` has a GFP response vs DMSO of 97.3%.
In the case of `Cc1c(Br)cc(C(=O)O)c(C)c1C`, the GFP response vs DMSO is reported as 94.7%.
Work on `CSC1=NS(=O)(=O)c2c(C)nn(C)c2S1` yielded a GFP response vs DMSO of 91%.
For `O=S(=O)(c1ccc(Cl)cc1)c1ccccn1`, the GFP response vs DMSO was 96.4%.
`COc1cccc(C(=O)/C=C/c2ccc(SC)cc2)c1` showed a GFP response vs DMSO of 98.1%.
`Cc1ccc(N2C(=O)CC(Sc3ncn[nH]3)C2=O)cc1C` (stereo not given) showed a GFP response vs DMSO of 111%.
For `O=C(NCc1ccccn1)c1cc(-c2ccc(Cl)cc2)oc1C(F)(F)F`, the GFP response vs DMSO was 98.4%.
For `O=C(CSc1cccc[n+]1[O-])c1cc2ccccc2o1`, the GFP response vs DMSO was 107%.
`S=c1[nH]nc(NCCCN2CCOCC2)s1` gave a GFP response vs DMSO of 97.1%.
Work on `Cc1cccc(N=c2c([N+](=O)[O-])nn(-c3ccc(Cl)cc3)n2O)c1` yielded a GFP response vs DMSO of 95.1%.
Compound `COc1ccc(CCN2C(=O)c3cccc4cccc(c34)C2=O)cc1OC` has a GFP response vs DMSO of 100%.
`COc1ccc(C(=O)NC(=S)Nc2ccc(CN3CCOCC3)cc2)cc1` showed a GFP response vs DMSO of 98.8%.
For `CCOc1ccccc1N1CCN(C(=O)c2ccccc2)CC1`, the GFP response vs DMSO was 98.5%.
`CCOC(=O)C(=Cc1ccc(F)cc1)C(=O)OCC` gave a GFP response vs DMSO of 101%.
Compound `O=C(O)c1ccn2c(C(=O)c3ccccc3)c(-c3ccccc3)cc2c1` has a GFP response vs DMSO of 88.6%.
With `CCc1nnc(N2C(=O)c3cccc4cccc(c34)C2=O)s1` the GFP response vs DMSO was 95%.
Work on `CC1CCCN(CCCNC(=O)C2CCN(S(=O)(=O)N3CCC4(CC3)OCCO4)CC2)C1` (stereo not given) yielded a GFP response vs DMSO of 96.1%.
`COc1ccccc1NC(=O)c1ccc(N)cc1` gave a GFP response vs DMSO of 98%.
